Rows were chosen to be rich in hits. Some 7.5% of all compounds tested hit in one or more screens of this group.
FLuc modulator – qHTS profiling assay for firefly luciferase inhibitor/activator using purifed enzyme and Km concentrations of substrates (counterscreen for miR-21 project); Luciferin 4-monooxygenase (Photinus pyralis), P08659; purified FLuc, Km substrates, luminescence inhibition; Potency, µM (series often up to 57.5 µM), for inactives: at the highest dose activity change, negative = inhibition, most hits filed as inhibitors; 360,000 tested, 6.9% active;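 also: plate controls were vehicle for no effect and reference inhibitor for full effect; nearly all actives have a fitted effect of over 55% in size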
Target sequence (P08659 whole entry, looked up): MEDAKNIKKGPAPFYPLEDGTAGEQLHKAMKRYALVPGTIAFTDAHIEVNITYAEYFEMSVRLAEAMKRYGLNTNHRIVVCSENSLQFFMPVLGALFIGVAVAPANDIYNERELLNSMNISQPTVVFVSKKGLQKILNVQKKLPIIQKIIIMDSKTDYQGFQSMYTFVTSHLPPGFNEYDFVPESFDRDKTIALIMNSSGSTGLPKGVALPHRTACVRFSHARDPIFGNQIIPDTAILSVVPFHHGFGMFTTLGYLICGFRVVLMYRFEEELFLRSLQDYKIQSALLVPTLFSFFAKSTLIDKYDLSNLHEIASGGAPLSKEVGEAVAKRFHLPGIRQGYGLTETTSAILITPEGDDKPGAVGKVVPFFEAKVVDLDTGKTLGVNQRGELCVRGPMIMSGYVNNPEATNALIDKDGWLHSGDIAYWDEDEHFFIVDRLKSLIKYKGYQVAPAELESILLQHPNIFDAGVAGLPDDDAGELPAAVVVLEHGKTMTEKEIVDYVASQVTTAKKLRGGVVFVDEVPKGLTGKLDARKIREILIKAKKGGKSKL
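Purified P. pyralis luciferase (10nM final) with 10uM D-luciferin and 10uM ATP (Km levels) in 50mM Tris acetate pH 7.5, 10mM Mg acetate, 0.01% Tween-20, 0.05% BSA; qHTS 6-point titration, ~60 µM downward; luminescence read.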
SMN2 splice up – qHTS Assay for Enhancers of SMN2 Splice Variant Expression. Potency, µM (doses to about 46.1 µM), inactives show at the highest dose activity change, positive = activation, usual class: activators. AID 1458, 2008. HEK293 SMN2-luciferase splicing reporter, luminescence, 30-36 h. 210,000 tested, 2.8% active; also: % of control where 0% means no effect; nearly all actives have a fitted effect of over 55% in size
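HEK293 cells carry an SMN2 […]–luciferase reporter in which exon 7 inclusion puts luciferase in frame. Cells were plated 10-12 h before compound addition, then incubated 30-36 h at 37C. ONE-Glo luminescence was read; sodium butyrate at 4.5 mM final served as control.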
ELG1 genotox – qHTS screen for small molecules that induce genotoxicity in human embryonic kidney (HEK293T) cells expressing luciferase-tagged ELG1. HEK293T ELG1-luciferase reporter, luminescence, 16 h. Potency, µM (series often up to 46 µM), for inactives: top-dose activity change, positive = activation, hits mostly activators. 330,000 tested, 1.3% active; also: % of control where 0% means no effect; nearly all actives have a fitted effect of over 60% in size
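ELG1-luciferase HEK293T cells, 2,000/well; compound pinned in; 16 hr, 37 °C, 5% CO2; ONE-Glo, 30 min RT; luminescence on CCD imager.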
Rab9 prom act – qHTS Assay for Rab9 Promoter Activators. Huh7 Rab9 promoter-luciferase reporter, luminescence, 24 h. Potency, µM (doses to about 9.22 µM), for the others: top-dose activation, negative = inhibition, actives largely listed as activators. 320,000 tested, 2.8% active; also: % of control where 0% means no effect; nearly all actives have a fitted effect of over 60% in size
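Stable Rab9-luc Huh7, 1500 cells/well, 2 h settle; cmpd in DMSO, 24 h, 37 °C/5% CO2; luciferase reagent 10 min RT; luminescence.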
Luc counter – Counterscreen for Luciferase (Kinase-Glo TM) Inhibition; Luciferin 4-monooxygenase (Photuris pensylvanica), Q27757; Kinase-Glo luciferase, ATP luminescence, 8 min; 200,000 tested, 0.28% active; Potency, µM (titrated, usually from 38.3 µM), inactives show at the highest dose activity change, negative = inhibition, actives largely listed as inhibitors; also: % is scaled to controls: 0 for no effect and ±100 for the full control effect; nearly all actives have a fitted effect of over 60% in size
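Inhibition of Kinase-Glo luciferase light generation was assessed at 10 uM ATP in pH 7.2 imidazole buffer, with luminescence measured after eight minutes at ambient temperature.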
NPC1 promoter act – qHTS Assay for NPC1 Promoter Activators; AID 485313, 2010; Potency, µM (series often up to 9.22 µM), inactives show top-dose activation, usual class: activators; 320,000 tested, 2.4% active; Huh7 NPC1 promoter luciferase reporter, 24 h; also: % of control where 0% means no effect; nearly all actives have a fitted effect of over 60% in size
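Huh7 cells stably carrying NPC1 promoter–luciferase, plated in Opti-MEM with 10% FBS for 2 h, were exposed to compound in DMSO for 24 h at 37 °C; luciferase reagent was added for 10 min and luminescence read.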
Starred values were filed as active, the others as inactive; [ ] = another dose, or the depositor's remark. Calls follow the shape of the dose curve; as a rule, active = well fitted curve in the direction sought with a large enough effect; inconclusive = small, poorly fitted or top-dose-only effect, or another doubt; inactive = no such curve, though single readings can be large; an effect the other way counts as inactive or inconclusive. Potency is read from the fitted curve at half-maximal effect.

For Cc1c2cnn(-c3ccccc3)c(=O)c2c(C)n1CCCC(=O)Nc1ccc(F)cc1F the results were FLuc modulator -9% and SMN2 splice up -12%.
`Cc1cccc(NC(=O)N2CCN(Cc3ccccc3)CC2)c1` gave FLuc modulator 17µM*, SMN2 splice up 18%, ELG1 genotox 10%, Rab9 prom act 20%, Luc counter -3% and NPC1 promoter act 21%.
Screening O=S(=O)(NCC(c1ccco1)S(=O)(=O)c1cccs1)c1ccc(Cl)cc1 (stereo not given) returned FLuc modulator -3%.
CCn1nnnc1SCC(=O)c1ccc(NC(C)=O)cc1 was read as FLuc modulator -12%, SMN2 splice up -6%, ELG1 genotox 6%, Rab9 prom act 26%, Luc counter -4% and NPC1 promoter act 2%.
For CC(C)(C)NC(=O)c1ccccc1NC(=O)c1ccc2c(c1)OCO2 the results were FLuc modulator -6%, SMN2 splice up -4%, ELG1 genotox 3%, Rab9 prom act -5%, Luc counter 0% and NPC1 promoter act -4%.
Cc1ccc(-n2cccc2/C=C2/C(=N)N3C(=NC2=O)SN=C3S(C)(=O)=O)cc1Cl was read as FLuc modulator -4%, SMN2 splice up 12%, ELG1 genotox 5%, Rab9 prom act 3%, Luc counter 2% and NPC1 promoter act -4%.
COc1ccccc1C(=O)Nc1ccc2c(c1)nc(CCNC(=O)c1ccco1)n2C was read as FLuc modulator inconclusive, ELG1 genotox 8%, Rab9 prom act 4% and NPC1 promoter act -18%.
Cc1ccc(-n2ncc3c(SCc4ccccc4)ncnc32)cc1 was read as FLuc modulator 11µM*, SMN2 splice up 11µM*, ELG1 genotox inconclusive, Rab9 prom act inconclusive, Luc counter 3% and NPC1 promoter act 4µM*.
Screening c1ccc(-c2cc3c(N4CCOCC4)ncnc3s2)cc1 returned FLuc modulator -13%, SMN2 splice up -9%, ELG1 genotox -8%, Rab9 prom act -6%, Luc counter 3% and NPC1 promoter act -3%.
For CCCN(C(=O)c1noc2c1COc1ccc(C)cc1-2)c1ccc(Cl)c(Cl)c1 the results were FLuc modulator 1%.
COc1ccccc1CNC(=O)CCCn1c(=O)c2ccccc2n(Cc2ccc(C)cc2)c1=O was read as FLuc modulator -3% and SMN2 splice up -5%.
N/C(=N\OC(=O)c1ccc(OCC(F)(F)F)nc1)c1ccc(Cl)cc1 was read as FLuc modulator inconclusive, ELG1 genotox 7%, Rab9 prom act -1% and NPC1 promoter act 1%.
`Cc1[nH]c2ccc(C(=O)O)cc2c1C` gave FLuc modulator -4%, SMN2 splice up 4%, ELG1 genotox 7%, Rab9 prom act 0%, Luc counter 4% and NPC1 promoter act 7%.
Cc1cc(O)ccc1Nc1nc2ccccc2nc1Nc1ccc(O)cc1C was read as FLuc modulator 17µM*, SMN2 splice up 3%, ELG1 genotox 8%, Rab9 prom act 6%, Luc counter -3% and NPC1 promoter act 7%.
For O=C(Nc1cccc(Cn2cccn2)c1)c1cc2c(s1)CCCC2 the results were FLuc modulator inconclusive, SMN2 splice up inconclusive, ELG1 genotox inconclusive, Rab9 prom act 0.35µM*, Luc counter -27% and NPC1 promoter act 0.11µM*.
Screening Cc1cc(C)cc(NC(=O)CSc2nnc(-c3ccccc3C)o2)c1 returned SMN2 splice up 18%, ELG1 genotox 13%, Rab9 prom act inconclusive, Luc counter 1% and NPC1 promoter act inconclusive.
CCc1ccc(C(=O)N2CCC(c3nc(-c4ccc(S(=O)(=O)N5CCCC5)cc4)no3)CC2)cc1 was read as FLuc modulator -3% and SMN2 splice up -9%.
`Oc1c(C(c2ccccc2)N2CCOCC2)sc2nc(-c3ccco3)nn12` (stereo not given) gave FLuc modulator -3%.
For O=[N+]([O-])c1ccc(C2Oc3ccccc3C3CC(c4ccccc4)=NN32)s1 (stereo not given) the results were FLuc modulator 9.5µM*, SMN2 splice up 25µM*, ELG1 genotox inconclusive, Rab9 prom act 20%, Luc counter 3% and NPC1 promoter act -2%.
Screening c1ccc(CSCc2ccccc2)cc1 returned FLuc modulator -1%, SMN2 splice up -7%, ELG1 genotox 0%, Rab9 prom act 1% and NPC1 promoter act -3%.
COc1ccc(-c2nsc3c(N4CCCCC4C)ncnc23)cc1 (stereo not given) was read as FLuc modulator 0.34µM*, SMN2 splice up -73%, ELG1 genotox -9%, Rab9 prom act -44%, Luc counter -6% and NPC1 promoter act -29%.
Screening Cc1ccc(N/C=C/c2onc(C)c2[N+](=O)[O-])cc1 returned FLuc modulator 0.6µM*, ELG1 genotox 1.3µM*, Rab9 prom act 0.63µM* and NPC1 promoter act 2.5µM*.
`CCOc1ccc(C2C(=O)N(C3CCCCC3)CC(=O)N2Cc2ccccc2OC)cc1OC` (stereo not given) gave FLuc modulator -8%.
Screening COC(=O)c1ccc(OCC(=O)c2ccc(O)cc2O)cc1 returned FLuc modulator 6.7µM*, SMN2 splice up -7%, ELG1 genotox 10%, Rab9 prom act 4%, Luc counter -6% and NPC1 promoter act inconclusive.
COc1ccc(CC(=O)Nc2ccc(NC(=O)c3ccccc3F)cc2)cc1 was read as FLuc modulator 1%, ELG1 genotox 10%, Rab9 prom act -3%, Luc counter 1% and NPC1 promoter act -5%.
For COC(=O)c1ccccc1NC(=O)Nc1nnc(N2CCCCC2C)s1 (stereo not given) the results were FLuc modulator 4%, SMN2 splice up 3%, ELG1 genotox 1%, Rab9 prom act -2%, Luc counter 1% and NPC1 promoter act 1%.
For O=C(CSCc1ccc(Cl)cc1)c1ccco1 the results were FLuc modulator 15µM*, SMN2 splice up -4%, ELG1 genotox 11%, Rab9 prom act 8%, Luc counter -6% and NPC1 promoter act 12%.
Screening CCCOc1ccc(C(=O)Nc2cccc(NC(=O)c3cccc(Cl)c3)c2)cc1 returned FLuc modulator 12µM* and SMN2 splice up 29%.
For COc1ccc(C2NC(=O)C(C#N)=C(S)N2c2ccc(C)cc2)cc1OC (stereo not given) the results were FLuc modulator 19µM*, SMN2 splice up 17%, ELG1 genotox 2%, Rab9 prom act -2%, Luc counter 0% and NPC1 promoter act -1%.
Screening O=C1CCCC(O)=C1N=Nc1ccc(Cl)c(Cl)c1 returned FLuc modulator inconclusive, SMN2 splice up -4%, ELG1 genotox 5%, Rab9 prom act 4%, Luc counter -8% and NPC1 promoter act -1%.
Screening O=C(CCc1nc2ccccc2[nH]c1=O)OCc1ccc(S(=O)(=O)N2CCOCC2)cc1 returned FLuc modulator 2%, SMN2 splice up 0%, ELG1 genotox 1%, Rab9 prom act 3%, Luc counter -1% and NPC1 promoter act -2%.
